Source: PubChem BioAssay AID588473 (Sanford-Burnham Center for Chemical Genomics, 2011)
Out of some 350,000 compounds screened, about 1,600 (0.46%) were called active.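 The calls were made as follows: active = activation of at least 50%, plus an integration ratio under a set limit after plate pattern correction; inactive = the rest.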 Only a selection was taken, and actives are over-represented in it overall.

system: CRF-binding protein / CRF receptor 2 complex (human); assay: agonists of CRF-BP/CRF-R2 complex, primary screen, cell-based, HEK293, calcium dye fluorescence, uHTS (AID 588473); conditions: calcium dye fluorescence (FLIPR), at 13.2 µM, hits give high values, percent of saturating CRF peptide response;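 also: plate controls were neutral control wells without compound for no effect and CRF at EC100 for full effect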

Structure (SMILES) | activation
Cc1ccc(NC(=O)COc2ccc(/C=N\NC(=O)c3cccnc3)cc2)cc1C | 0.37% (inactive)
N#C/C(=C\N1CCOCC1)S(=O)(=O)c1ccc(Cl)cc1 | -0.74% (inactive)
CC(C(=O)NC1CCS(=O)(=O)C1)N1C(=O)/C(=C/c2ccc(Cl)cc2)SC1=S (stereo unspecified) | 0.11% (inactive)
CN(C)S(=O)(=O)c1ccc(C(=O)NCC2(N3CCOCC3)CCCCC2)cc1 | 0.88% (inactive)
Cc1cccn2c(=O)c(/C=C(\C#N)C(N)=O)c(N3CCCCCC3)nc12 | -2.5% (inactive)
COc1cccc(-c2nnc(NC(=O)c3ccc(S(=O)(=O)N(CC(C)C)CC(C)C)cc3)o2)c1 | 98.1% (active)
Cc1ccc(C(=O)COC(=O)CCCC(=O)NC2CCCCC2)cc1[N+](=O)[O-] | 1.32% (inactive)
Cc1cccc(N2CCN(C(=O)c3cnn4c(C(F)F)cc(-c5ccccc5)nc34)CC2)c1C | -0.01% (inactive)
COc1ccccc1N(CC(=O)N1CCCCC1)S(=O)(=O)c1ccccc1 | 59.4% (active)
COc1ccc(N2CCN(C(CNS(=O)(=O)c3ccc(C)cc3)c3ccccc3)CC2)cc1 (stereo unspecified) | -2.07% (inactive)
O=C(O)c1ccc(NC(=O)C2CCCCC2)cc1 | 51.5% (active)
Clc1ccc2c(c1)C1=C(C(c3ccncc3)O2)C(c2ccc(Br)cc2)n2ncnc2N1 (stereo unspecified) | 0.45% (inactive)
COc1ccc(CN2CCn3ncc(C(=O)Nc4ccc(Cl)cc4Cl)c3C2=O)cc1 | 1.96% (inactive)
Cc1ccc(-c2ccnc3[nH]n(-c4ccccc4)c(=O)c23)cc1 | 0.1% (inactive)
O=C(COC(=O)C1(c2ccc(F)cc2)CCCC1)N1CCNC1=O | -1.56% (inactive)
Cc1cc(C(=O)COC(=O)C2CC2)c(C)n1-c1ccc(F)cc1 | -3.55% (inactive)
CCSc1nc2c(c(=O)[nH]1)C(c1cccnc1)C(C(=O)OC(C)C)=C(C)N2 (stereo unspecified) | -11.6% (inactive)
CCOc1ccc(C2=CC(c3ccccc3)n3ncnc3N2)cc1 (stereo unspecified) | 53.1% (active)
COc1ccc(C)cc1N(CC(=O)N1CCCC1)S(=O)(=O)c1ccccc1 | -0.01% (inactive)
Cc1cccn2c(=O)c(/C=C(\C#N)S(=O)(=O)c3ccc(Cl)cc3)c(N3CCC(C(N)=O)CC3)nc12 | 9.75% (inactive)
COc1ccc(CCNC(=O)C(=O)NCC2OCCN2S(=O)(=O)c2cccs2)cc1OC (stereo unspecified) | -0.25% (inactive)
O=C(NCCc1c[nH]c2ccccc12)C1CCN(Cc2ccc(Br)cc2)CC1 | 7.6% (inactive)

Structure (SMILES) | activation
CCC(=O)c1cc(F)ccc1OCC(=O)Nc1ccc2c(c1)OCCO2 | 0.29% (inactive)
COc1cc([N+](=O)[O-])cc([N+](=O)[O-])c1NC(=O)N1CCOCC1 | -0.3% (inactive)
O=S(=O)(Nc1ccc(-c2ccc(N3CCOCC3)nn2)cc1)c1cc(Cl)ccc1Cl | 0.21% (inactive)
CCOc1cc(/C=C(\C#N)c2nc(-c3cccs3)c(NC(C)=O)s2)ccc1O | 222% (active)
O=C(O)CSc1nccc2ccccc12 | -1.24% (inactive)
Cc1ccc(C(=O)N/C(=C\c2cccs2)C(=O)NCCc2ccccn2)cc1C | -0.29% (inactive)
CC(C)[C@H](NC(=O)N1c2ccccc2NC(=O)[C@@H]1C(C)C)C(=O)N[C@H](C(=O)O)c1ccccc1 | 0.51% (inactive)
CC(C)(C)OC(=O)NCCCCCC(=O)N/N=C/c1coc2ccccc2c1=O | -5.17% (inactive)
Cc1ccc(C(CC(=O)O)NC(=O)c2ccc(S(=O)(=O)N3CCCC3)cc2)cc1 (stereo unspecified) | 0.98% (inactive)
CCCS(=O)(=O)N1CCCC(C(=O)NCCN2CCCCC2C)C1 (stereo unspecified) | 2.69% (inactive)
CCOc1ccc(NCCC(=O)c2ccc3c(c2)OCO3)cc1 | -0.43% (inactive)
Cc1cc2c(cc1C)[n+](C)cn2CC(O)COCC1CC=CCC1 (stereo unspecified) | 0.16% (inactive)
O=C(/C=C/c1ccc(N2CCOCC2)cc1)c1ccccc1 | 89.1% (active)
N#Cc1c(C(F)(F)F)cc(-c2ccc(Cl)cc2)nc1SCC(=O)O | 0.45% (inactive)
COCCCNC(=S)N(CCN(C)C)Cc1cc2cc3c(cc2[nH]c1=O)OCCO3 | 0.16% (inactive)
COc1cc(-c2nnc(NC(=O)CS(=O)(=O)c3ccc(Cl)cc3)o2)cc(OC)c1OC | 3.74% (inactive)
N#C/C(=C\c1ccc(N2CCOCC2)o1)C(=O)N1CCOCC1 | 57.8% (active)
COCCCNC(=O)C1CC(=O)N(CCc2ccccc2)C1 (stereo unspecified) | -1.35% (inactive)
COc1ccc(NC(=O)N(C)C[C@H]2Oc3ncc(C#C[C@@H](C)O)cc3C(=O)N([C@H](C)CO)C[C@H]2C)cc1 | 5.65% (inactive)
CN(C)c1ccc(C=C2C(=O)OC3(CCCC3)OC2=O)cc1 | 23.8% (inactive)
COc1ccc(Cl)cc1-n1c(=S)sc2c(=O)n(-c3ccc(F)cc3)c(SCC(=O)O)nc21 | -1.84% (inactive)
CCCCCCc1cc2cc(-c3nnc(-c4ccccc4)o3)c(=O)oc2cc1O | 269% (active)

Structure (SMILES) | activation
CCOc1ccc2nc(/N=C/c3nc(-c4ccccc4)oc3O)sc2c1 | 191% (active)
CC1Sc2ccc(S(=O)(=O)CCC(=O)NCc3ccccc3Cl)cc2NC1=O (stereo unspecified) | -3.65% (inactive)
CC(C)CNC(=O)/C=C/C(=O)O | -1.76% (inactive)
CC(C)OC(=O)C(C#N)c1nc2ccccc2nc1N1CCN(Cc2ccccc2)CC1 (stereo unspecified) | 4.17% (inactive)
CCOC(=O)[C@H]1[C@H]2COc3ccccc3[C@@H]2N2C(=O)CN(Cc3ccccc3)C(=O)[C@@]12C | -0.27% (inactive)
Cc1ccccc1NC(=O)C(C)c1ccc(-c2ccccc2)c(F)c1 (stereo unspecified) | 1.53% (inactive)
COc1ccc(Br)cc1CN(C)CC(=O)Nc1cc([N+](=O)[O-])ccc1OC | 0.1% (inactive)
Cc1nn(CC#N)c(=O)n1N(C)c1ncc(C(F)(F)F)cc1Cl | 1.06% (inactive)
CCc1ccc(NC(=O)CN2C(=O)COc3ccc(S(=O)(=O)N4CCCC4)cc32)cc1 | -5.92% (inactive)
CCCCNC(=O)c1ccccc1NC(=O)c1ccccc1N(C)S(C)(=O)=O | -1.79% (inactive)
COC(=O)Cc1cc(=O)oc2c(C)c(O)ccc12 | 2.46% (inactive)
OC(COCCC12CC3CC(CC(C3)C1)C2)CN1CCCCC1 (stereo unspecified) | 0.79% (inactive)
CCN(Cc1ccncc1)C(=S)Nc1ccccc1C | -0.24% (inactive)
O=C(Nc1cccc2ccccc12)c1onc2c1CCCC2 | -2.42% (inactive)
COc1ccc(S(=O)(=O)/N=C2\C=C(NS(=O)(=O)c3ccccc3)C(=O)c3ccccc32)cc1 | -1.4% (inactive)
NS(=O)(=O)c1ccc(NC(=O)COC(=O)C2(c3ccc(F)cc3)CCCC2)cc1 | -2.26% (inactive)
Cc1ccc(-c2nn(-c3ccccc3)cc2/C=C2\SC(=S)N(CCCCCC(=O)O)C2=O)o1 | 60.7% (active)
CCOc1ccccc1N1CN(Cc2ccccc2)CNC1=S | -0.43% (inactive)
CCN(CC)c1ccc2cc(C(N)=O)/c(=N\NC(=O)c3ccncc3)oc2c1 | 264% (active)
Cc1ccccc1Cn1nc(C)c(NC(=O)C(F)(F)F)c1C | -0.93% (inactive)
COc1ccc(C)cc1NC(=O)CSc1nnc(CC(=O)Nc2ccccc2F)n1C | 3.27% (inactive)
COc1cc(OC)cc(C(=O)NC(=S)N2CCN(c3ccc(C(F)(F)F)cc3[N+](=O)[O-])CC2)c1 | 2.06% (inactive)

Structure (SMILES) | activation
CC(C)(C)SCCNC(=O)c1cccc([N+](=O)[O-])c1 | -0.01% (inactive)
CCOc1ccc2nc(N3CCCN(C(=O)Nc4ccccc4C)CC3)c(C#N)cc2c1 | 53.4% (active)
COc1ccc2c(c1)SC(C)CC2=O (stereo unspecified) | -0.7% (inactive)
CCCN(CCC)c1ccc(C(O)c2nnc(-c3ccccc3)o2)cc1 (stereo unspecified) | -0.49% (inactive)
COc1cc(CNCc2ccc3c(c2)OCO3)c([N+](=O)[O-])cc1OC | -1.29% (inactive)
Cc1cnc(C(=O)Oc2cccc(Cl)c2Cl)cn1 | -0.24% (inactive)
CC(C)CCNC(=O)CC1C(=O)N(Cc2ccccc2)C(C)c2nc3ccccc3n21 (stereo unspecified) | -1% (inactive)
CC(=O)OCC1(O)CC23CCC4c5ccoc5CCC4(C)C2CCC1C3 (stereo unspecified) | 4.09% (inactive)
COc1ccccc1CNC(=O)c1cc(=O)c2ccccc2o1 | -1.3% (inactive)
CCN1/C(=C/c2ccc3ccc(C)cc3[n+]2CC)Sc2ccccc21 | 143% (active)
O=C(NCCN1CCOCC1)C1CCN(S(=O)(=O)c2ccccc2)CC1 | -0.1% (inactive)
Cc1ccc(-n2[nH]c(C)c(/C=N/N3C(=O)c4cccc5cccc(c45)C3=O)c2=O)cc1 | 113% (active)
CCCCn1c(=S)[nH]c2ncccc2c1=O | 2.09% (inactive)
Cc1ccc(CNC(=O)c2cccc3c2C(=O)c2ccc(N4CCC(C)CC4)cc2S3(=O)=O)cc1 | 56.2% (active)
Cc1nn(-c2ccc(F)cc2)c(Cl)c1/C=C(/CCC(=O)O)c1nc2ccccc2s1 | 0.68% (inactive)
Cc1cccc(C(=O)N2CCN(S(=O)(=O)N3CCCCC3)CC2)c1 | -0.46% (inactive)
Cc1cccc(CN2CCN(Cc3cnn(-c4ccccc4F)c3)CC2CCO)n1 (stereo unspecified) | -2.69% (inactive)
O=C(NNC(=S)Nc1ccc(Br)cc1Cl)c1ccco1 | -1.64% (inactive)
CCN(CC)C(=O)C1=C(C)N(Cc2ccc(F)cc2)C(=O)C(CC(=O)NCc2cccc3ccccc23)C1 (stereo unspecified) | -1.12% (inactive)
Cc1nn(C)cc1N1C(=O)c2cccc3c(N)ccc(c23)C1=O | 200% (active)
